In PubChem BioAssay (NCI) one finds growth data, which are given here for 8 molecules.

Among the test systems are NCI-H23 lung; NCI-H322M lung; HOP-62 NSCLC; NCI-H460 lung; HOP-92 NSCLC; NCI-H522 lung; A549/ATCC NSCLC; 786-0 renal; COLO 205 colon; DU-145 prostate; K-562 leukemia; MALME-3M melanoma; MDA-MB-231 breast; RXF 393 renal; SF-268 CNS; SF-295 CNS; SF-539 CNS; UACC-257 melanoma; M14 melanoma; HCT-15 colon.
Experiment in all cases: NCI-60 one-dose screen, 48 h (100 = growth as untreated, 0 = no growth, -100 = all killed)
What all share (details): 10 µM unless noted

The panel holds about 83,000 compounds, 20% with a hit somewhere; the sample as a whole holds those more often.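 Negative percent growth values reflect cell death: -40 means 40% of the cells present at the start died, and -100 means all died.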 Unmarked numbers belong to inactive results. Activity calls are given as the source filed them. The calls were made as follows: active = growth percent below 10; inactive = the rest.

Regarding `O=C1NC(=O)C(=Cc2cn(Cc3cn(Cc4ccc(Cl)cc4Cl)nn3)c3ccccc23)C(=O)N1`, the growth in the experiment with NCI-H23 lung is 81.4%; with NCI-H322M lung, 92.4%; in the experiment on HOP-62 NSCLC, 94.3%; in the experiment with NCI-H460 lung it was 51.7%; in the experiment on HOP-92 NSCLC, 92.6%; in the experiment with NCI-H522 lung it was 77.7%. Besides, the growth in the experiment on A549/ATCC NSCLC was 101%; in the experiment on 786-0 renal, 106%; in the experiment with COLO 205 colon it was 122%; in the experiment on DU-145 prostate, 98.9%; in the experiment with K-562 leukemia, 75.5%; in the experiment on MALME-3M melanoma it was 91.5%. Moreover, the growth with MDA-MB-231 breast was 81.9%; with RXF 393 renal, 85.2%; with SF-268 CNS it was 84.8%; in the experiment with SF-295 CNS it was 89.6%; with SF-539 CNS, 93%; in the experiment on UACC-257 melanoma it was 95.8%. Besides, the growth with M14 melanoma was 96.8%; in the experiment with HCT-15 colon, 90.4%.

As to `Nc1ccc(-c2ccc(-c3ccccc3N)c3[nH]c4ccccc4c23)cc1`, the growth was 28.4% in the experiment with NCI-H23 lung; 41.4% with NCI-H322M lung; 42.1% in the experiment on HOP-62 NSCLC; 16.1% in the experiment with NCI-H460 lung; 36.9% in the experiment on HOP-92 NSCLC; 46.4% in the experiment on NCI-H522 lung. Also, the growth is 30.4% with A549/ATCC NSCLC; 46% in the experiment with 786-0 renal; 13.2% in the experiment on COLO 205 colon; 10.2% in the experiment on DU-145 prostate; 13.4% in the experiment on K-562 leukemia; 36.8% with MALME-3M melanoma. Further, the growth in the experiment with MDA-MB-231 breast was 36.2%; in the experiment on RXF 393 renal it was 24.5%; with SF-268 CNS it was 39.5%; in the experiment on SF-295 CNS it was 22.2%; with SF-539 CNS it was 28%; in the experiment with UACC-257 melanoma, 33.2%. Further, the growth was 6.58% (active) in the experiment on M14 melanoma and 19.5% in the experiment with HCT-15 colon.

Regarding `CCC1=C[C@@H]2CN(C1)Cc1c([nH]c3ccccc13)[C@@](C(=O)OC)(c1cc3c(cc1OC)N(C)[C@H]1[C@@](O)(C(=O)OC)[C@H](OC(C)=O)[C@]4(CC)[C@@H]5C[C@@H]5CN5CC[C@]31[C@@H]54)C2`, the growth with NCI-H23 lung is 5.89% (active); in the experiment with NCI-H322M lung, 49.3%; in the experiment on HOP-62 NSCLC, 17.4%; in the experiment on NCI-H460 lung, 0.48% (active); in the experiment with HOP-92 NSCLC it was 21.2%; in the experiment with NCI-H522 lung it was -14.5% (active). For the same molecule, the growth in the experiment on A549/ATCC NSCLC was 13.9%; in the experiment with 786-0 renal, 11.2%; in the experiment with COLO 205 colon, -86% (active); in the experiment with DU-145 prostate, -17.9% (active); with K-562 leukemia, -10% (active); in the experiment on MALME-3M melanoma it was -63.9% (active). Besides, the growth was -45.4% (active) in the experiment on MDA-MB-231 breast; 29.5% with RXF 393 renal; 8.9% (active) in the experiment with SF-268 CNS; 20.1% in the experiment with SF-295 CNS; -17.5% (active) with SF-539 CNS; 32.8% with UACC-257 melanoma. Also, the growth in the experiment with M14 melanoma is -22.3% (active); in the experiment with HCT-15 colon it was 13.4%.

With `NCCOc1ccccc1/C=C1\c2ccccc2-c2ccc([N+](=O)[O-])cc21`, the growth in the experiment with NCI-H23 lung was 1.49% (active); with NCI-H322M lung, 51.1%; in the experiment with HOP-62 NSCLC, -71.1% (active); in the experiment on NCI-H460 lung, -85.1% (active); in the experiment on HOP-92 NSCLC it was -1.14% (active); with NCI-H522 lung it was 21.3%. Besides, the growth was -74.6% (active) in the experiment on A549/ATCC NSCLC; -41.5% (active) in the experiment with 786-0 renal; -75.4% (active) with COLO 205 colon; -42.3% (active) in the experiment on DU-145 prostate; -44.9% (active) in the experiment on K-562 leukemia; 26% in the experiment on MALME-3M melanoma. For the same molecule, the growth in the experiment on MDA-MB-231 breast is 17.9%; with RXF 393 renal, 1.55% (active); in the experiment on SF-268 CNS, 18.1%; in the experiment on SF-295 CNS it was 6.73% (active); in the experiment with SF-539 CNS, 8.01% (active); in the experiment on UACC-257 melanoma, 63.9%. Besides, the growth was 0.981% (active) in the experiment on M14 melanoma and -52.7% (active) in the experiment with HCT-15 colon.

Turning to `CCCN1C(=O)N(CCC)C2C1NN=c1s/c(=C3\C(=O)N(C(C)C)c4ccccc43)c(=O)n12` (stereo not given), the growth was 76% in the experiment with NCI-H23 lung; 78% in the experiment with NCI-H322M lung; 41.9% in the experiment with HOP-62 NSCLC; 35.3% in the experiment on NCI-H460 lung; 27.1% in the experiment on HOP-92 NSCLC; 22.4% with NCI-H522 lung. The growth with A549/ATCC NSCLC is 43.9%; with 786-0 renal it was -6.03% (active); in the experiment on COLO 205 colon, 43.8%; with DU-145 prostate it was 53.5%; in the experiment with K-562 leukemia, 11.3%; with MALME-3M melanoma, 36.5%. The growth was 41.8% with MDA-MB-231 breast; 12.2% with RXF 393 renal; 46.8% with SF-268 CNS; 22.2% in the experiment on SF-295 CNS; 23.1% with SF-539 CNS; 53.8% with UACC-257 melanoma. For the same molecule, the figures for the growth in the experiment on M14 melanoma and with HCT-15 colon were 37.8% and 24.4%, respectively.

On to `CCC(C)(C)C(=O)O[C@H]1C[C@@H](C)C=C2C=C[C@H](C)[C@H](CC[C@@H]3CC=CC(=O)O3)[C@H]21`, for which the growth in the experiment on NCI-H23 lung is 78%; with NCI-H322M lung it was 103%; in the experiment with HOP-62 NSCLC it was 108%; in the experiment with NCI-H460 lung it was 101%; in the experiment with HOP-92 NSCLC, 75.3%; in the experiment on NCI-H522 lung, 39.4%. The growth is 78.7% in the experiment on A549/ATCC NSCLC; 110% in the experiment on 786-0 renal; 72.7% with COLO 205 colon; 82.7% with DU-145 prostate; 32.8% in the experiment on K-562 leukemia; 94.1% in the experiment on MALME-3M melanoma. For the same molecule, the growth in the experiment with MDA-MB-231 breast is 96.9%; in the experiment on RXF 393 renal it was 41.3%; in the experiment with SF-268 CNS it was 85.7%; in the experiment on SF-295 CNS it was 97.5%; in the experiment on SF-539 CNS, 96.1%; with UACC-257 melanoma it was 60.4%. Also, the values for the growth in the experiment with M14 melanoma and with HCT-15 colon were 61.3% and 63.9%, respectively.

As for `O=c1c2cc(F)cc(Cl)c2sc2c(Cl)nc3ccccc3c12`, the growth in the experiment with NCI-H23 lung was 90.5%; in the experiment on NCI-H322M lung, 97.8%; in the experiment on HOP-62 NSCLC, 89.4%; in the experiment on NCI-H460 lung it was 100%; with HOP-92 NSCLC it was 99.3%; in the experiment with NCI-H522 lung, 77%. Further, the growth with A549/ATCC NSCLC is 111%; in the experiment with 786-0 renal, 110%; with COLO 205 colon, 116%; in the experiment on DU-145 prostate, 109%; with K-562 leukemia, 110%; with MALME-3M melanoma, 88.9%. Moreover, the growth with MDA-MB-231 breast was 84%; in the experiment on RXF 393 renal it was 100%; in the experiment with SF-268 CNS, 98.5%; with SF-295 CNS, 101%; in the experiment with SF-539 CNS, 97%; in the experiment with UACC-257 melanoma it was 114%. Moreover, the values for the growth with M14 melanoma and in the experiment on HCT-15 colon were 99.5% and 103%, respectively.

On to `COc1cc(/C=C2\CN(C)C/C(=C\c3cc(CN4CCOCC4)c(O)c(OC)c3)C2=O)cc(CN2CCOCC2)c1O`, for which the growth was 37.3% with NCI-H23 lung; 67.5% in the experiment on NCI-H322M lung; 68.9% in the experiment with HOP-62 NSCLC; 15.2% with NCI-H460 lung; 93.2% in the experiment with HOP-92 NSCLC; 41% with NCI-H522 lung. For the same molecule, the growth is 56.8% in the experiment with A549/ATCC NSCLC; 76.6% in the experiment with 786-0 renal; 45.2% in the experiment with COLO 205 colon; 28.5% in the experiment with DU-145 prostate; 29.1% in the experiment with K-562 leukemia; 65.6% in the experiment with MALME-3M melanoma. For the same molecule, the growth with MDA-MB-231 breast is 69.5%; in the experiment on RXF 393 renal, 78%; with SF-268 CNS, 56.9%; in the experiment with SF-295 CNS, 77.1%; with SF-539 CNS it was 34.8%; in the experiment with UACC-257 melanoma, 71.2%. Besides, the growth with M14 melanoma was 66.4%; in the experiment on HCT-15 colon, 64.8%.
